# Compounds with a hit are over-represented: about 1.3% of the library has one in this group of screens.
# ZTA DNA inh: ZTA (EBV) inhibition in EBNA-1 counter-screen. AID 2234. 320,000 tested, 0.15% active. inhibition, % at 11 µM. ZTA-DNA binding, fluorescence polarization; in the data active means inhibition above about 33%
# Target sequence (P03206 whole entry, looked up): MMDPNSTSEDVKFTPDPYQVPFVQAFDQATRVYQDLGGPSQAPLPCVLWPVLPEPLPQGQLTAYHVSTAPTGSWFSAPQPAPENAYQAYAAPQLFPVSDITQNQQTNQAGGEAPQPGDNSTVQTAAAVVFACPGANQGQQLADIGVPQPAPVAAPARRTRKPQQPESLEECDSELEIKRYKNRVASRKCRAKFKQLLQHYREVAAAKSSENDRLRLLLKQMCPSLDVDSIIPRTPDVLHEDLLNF
# PREPL inh: PREPL enzyme inhibitors, primary screen, biochemical, fluorescence polarization | 320,000 tested, 0.68% active | AID 2751, 2010 | recombinant PREPL, fluorescence polarization activity-based probe | inhibition, % at 5.96 µM
# EBNA-1 inhibitor: EBNA-1 DNA-binding inhibitors, primary screen, biochemical, fluorescence polarization; inhibition, % at 14.8 µM; 300,000 tested, 0.34% active; AID 1950, 2009; in the data active means inhibition above about 28%
# LYPLA1 inh: LYPLA1 inhibitors, primary screen, counter-screen for PME1 inhibitor project, biochemical, fluorescence polarization, FP-Rh probe ABPP; Acyl-protein thioesterase 1 (Homo sapiens), O75608; recombinant LYPLA1; inhibition, % at 5.9 µM; 320,000 tested, 0.16% active; AID 2174, 2009;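 active means inhibition above the mean of all tested compounds plus 3 SD, set per campaign, cut at about 14% in these data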;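 further: inhibitors block serine hydrolase probe labeling of LYPLA1 so polarization falls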
# LYPLA2 inh: LYPLA2 inhibitors, primary screen, counter-screen for PME1 inhibitor project, biochemical, fluorescence polarization, FP-Rh probe ABPP. Acyl-protein thioesterase 2 (Homo sapiens), O95372. recombinant LYPLA2. inhibition, % at 5.9 µM. 320,000 tested, 0.38% active;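 active means inhibition above the screen-wide mean plus 3 SD, limit set per campaign, cut at about 26% in these data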
# Target sequence (O95372 whole entry, looked up): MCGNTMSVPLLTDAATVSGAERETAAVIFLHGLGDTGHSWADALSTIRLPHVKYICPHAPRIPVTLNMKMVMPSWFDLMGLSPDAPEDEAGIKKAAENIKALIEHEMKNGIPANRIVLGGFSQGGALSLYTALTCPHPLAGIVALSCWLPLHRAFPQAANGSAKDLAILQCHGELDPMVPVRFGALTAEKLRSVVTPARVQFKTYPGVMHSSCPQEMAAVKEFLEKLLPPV
# PREPL confirm: human PREPL enzyme inhibitors, confirmation, biochemical, fluorescence polarization; shares compounds with PREPL inh; 2,000 tested, 67% active; inhibition, % at 5.96 µM; recombinant PREPL, fluorescence polarization activity probe
# Hits are given with their value; - = inactive; . = no result shown. Unless noted, no stated cut-off is given here; in the data, active means inhibition above about 43%; inactive means the rest.
SMILES,ZTA DNA inh,PREPL inh,EBNA-1 inhibitor,LYPLA1 inh,LYPLA2 inh,PREPL confirm
COc1ccc(C)cc1NC(=O)COC(=O)c1ccc2c(c1)OCCO2,-,-,.,-,-,.
COc1ccc2cc1Oc1ccc(cc1)CC1c3c(cc(OC)c4c3Oc3cc5c(cc3O4)CCNC5C2)CCN1C (stereo not drawn),-,51,-,-,-,52
O=C(CCn1c(=O)oc2ccccc21)N1CCN(c2ccccc2F)CC1,-,62,-,-,-,-
COc1cc(/C=C2\C(=O)N(c3ccc(S(N)(=O)=O)cc3)N=C2C)ccc1OC(=O)c1ccco1,-,54,-,-,-,83
c1cc2c(cc1CNc1ccc(N3CCOCC3)cc1)OCO2,.,57,.,.,.,-
COc1ccc(CCNC(=O)COc2ccc(-c3ccc(C#N)cc3)cc2)cc1,-,-,-,-,-,.
Cc1cc(N2CCOCC2)nc2ccc(NC(=O)CCC(=O)N3CCN(c4ccc(F)cc4)CC3)cc12,-,44,-,-,-,-
CN(C)CCCNc1cc(C(C)(C)C)nc2c(-c3ccccc3)cnn12,-,67,-,-,-,61
Cc1cccc(Cn2c(-c3ccc[nH]c3=O)nc3ccccc32)c1,-,-,-,-,-,.
CCOC(=O)N1CCN(c2nc3ccc(C(=O)c4ccccc4)cc3n3cnnc23)CC1,-,61,-,-,-,-
COc1ccc(Nc2nnc(SC(C(=O)Nc3ccc(OC)c(Cl)c3)c3ccccc3)s2)cc1 (stereo not drawn),-,47,-,-,-,-
CCC(CO)Oc1cc(NCc2ccc(F)cc2)c2ncn(C(C)C)c2c1 (stereo not drawn),.,49.9,.,.,.,-
CCS(=O)(=O)C1=NSC2=NC(=O)/C(=C\c3ccc(OC(=O)c4ccco4)c(OC)c3)C(=N)N21,-,53,-,-,-,77
CCN(CC)CCN1c2ccccc2Sc2ccc3ccccc3c21,-,46,-,-,-,-
COc1ccc(-c2[nH]c(-c3ccc(C)cc3)nc2SCC(=O)Nc2nccs2)cc1,-,-,-,-,-,.
Cc1ccc(C)c(N2CCN(S(=O)(=O)c3cc4c(cc3Cl)NC(=O)CO4)CC2)c1,-,-,-,-,-,.
CC(C)(OC(=O)c1ccc(C#N)cc1)c1cc2ccccc2c(=O)o1,-,-,.,-,-,.
Cc1ccc(C(=O)Cn2nnc(-c3cccs3)n2)cc1,-,-,-,-,-,.
CC(C)(C)c1cc(NCCCn2ccnc2)n2ncc(-c3ccc(Cl)cc3)c2n1,-,-,-,-,-,.
O=C(NCCc1ccccc1)/C(=C\c1cccc([N+](=O)[O-])c1)NC(=O)c1ccco1,-,-,-,-,-,.
CC1CCC(C(C)C)C(OC(=O)C[n+]2cc(-c3ccc(Cl)cc3)n3c2CCCCC3)C1 (stereo not drawn),-,46.9,-,-,-,44.0
Cc1cc(C)c2nc(C)cc(N/N=C/c3ccc(O)cc3)c2c1,-,72,-,-,-,68
CCC1CN(C(=O)N2CCC(C(=O)NCc3cc(OC)c(OC)c(OC)c3)CC2)c2ccccc2O1 (stereo not drawn),-,-,-,-,-,.
Cc1ccc(S(=O)(=O)N(C)c2ccc(N)cc2)cc1,-,-,-,-,-,.
O=C(NCC1CC1)c1ccc2c(c1)S(=O)(=O)c1cc(Cl)ccc1C2=O,-,-,.,-,-,.
SMILES,ZTA DNA inh,PREPL inh,EBNA-1 inhibitor,LYPLA1 inh,LYPLA2 inh,PREPL confirm
O=C(Nc1ccc2oc(-c3ccncc3)nc2c1)c1ccccc1,-,-,-,-,-,.
O=C(NCCNc1ccc2ccccc2c1)c1cccn2c(=O)c3sccc3nc12,-,51,-,-,-,-
Cc1ccc(CNc2ccc(N3CCOCC3)cc2)cc1,-,44,-,-,-,-
CC(C)NCC(O)Cn1c2c(c3ccccc31)CCc1c-2cnn1-c1ccccc1 (stereo not drawn),-,66,-,-,-,82
CCC(CN(C)C)Oc1cc(NCc2ccccc2)c2ncn(C(C)C)c2c1 (stereo not drawn),.,62.9,.,.,.,51.0
C=C1N(C)c2cc([N+](=O)[O-])c(N)cc2C1(C)C,-,85,-,-,-,44
COc1ccc(C(=O)Nc2ccc3nc(N4CCN(C)CC4)cc(C)c3c2)c(OC)c1,-,48,-,-,-,-
CCN1C(N(C)CCc2c[nH]c3ccccc23)=N[C@@H](c2cccc(C(F)(F)F)c2)C(C(=O)OC)=C1C,.,56,.,.,.,-
CC12CNCC(C)(CN(C(c3ccccc3)c3ccccc3)C1)C2,-,46,-,-,-,-
CN1CCCN(C(=O)c2ccc(Cl)s2)CC1,-,-,-,-,-,.
COc1ccc(C(c2c(N)[nH]c(=S)[nH]c2=O)c2c(N)[nH]c(=S)[nH]c2=O)cc1,-,-,-,-,-,.
CN(c1ccc(OC(=O)c2ccc(-n3cncn3)c([N+](=O)[O-])c2)cc1)S(=O)(=O)c1ccccc1,-,-,.,-,-,.
CC(CC(=O)Nc1ccc(S(=O)(=O)Nc2ncccn2)cc1)c1ccccc1 (stereo not drawn),-,-,-,-,-,.
COc1ccc(Br)cc1CNc1ccc2[nH]c(=O)[nH]c2c1,-,-,-,-,-,.
Cc1cc(N2CCN(C)CC2)nc2ccc(NC(=S)N3CCN(c4cccc(Cl)c4)CC3)cc12,-,47,-,-,-,-
COc1cc(OC)c2c3c(c(C4CCCCC4)nc2c1)CCC3,-,-,-,-,-,.
COc1ccc(C(=O)NC2CC(C)(C)Cc3c2cnn3-c2ccccc2)cc1OC (stereo not drawn),-,-,-,-,-,.
COc1cccc(N2CC(C(=O)Nc3nnc(SCCC4OCCO4)s3)CC2=O)c1 (stereo not drawn),-,-,-,-,-,.
Cc1cc(C)n(-c2ccc(C(=O)NCC(=O)Nc3cc(Cl)ccc3Cl)cc2)n1,.,-,.,.,.,.
COC(=O)c1ccc(NC(=O)Nc2ccc(OC)cc2)cc1,-,-,-,-,-,.
CCN1C(=O)CC(c2ccccc2)N(C2CCCC2)c2nc(Nc3ccc(C(=O)NC4CCN(C)CC4)cc3OC)ncc21 (stereo not drawn),.,48,.,.,.,50
O=C(CN1C(=O)C2CCCCC2C1=O)OCC(=O)c1ccc(F)cc1 (stereo not drawn),-,-,.,-,-,.
Nc1nn(-c2ccccc2)c(N)c1N=Nc1ccccc1,-,51,-,-,-,55
COc1ccc(-c2ccc(C#N)c(SCC(=O)OCc3ccccc3)n2)cc1OC,-,58,-,-,-,-
O=C(Nc1cccc([N+](=O)[O-])c1)C1COc2ccccc2O1 (stereo not drawn),-,-,-,-,-,.
Cc1ccnn1CCC(=O)N1CCCC(N2CCN(c3cccc(Cl)c3)CC2)C1 (stereo not drawn),-,-,-,-,-,.
O=C(NCC(=O)N1CCN(S(=O)(=O)c2ccc3c(c2)OCCO3)CC1)c1ccccc1Cl,-,-,.,-,-,.
Cc1sc2ncnc(N/N=C/c3ccc(O)cc3)c2c1C,-,-,-,-,-,.
CC(=O)Oc1cccc(C2C3=C(CC(C)(C)CC3=O)Nc3ccccc3N2C(C)=O)c1 (stereo not drawn),-,-,-,-,-,.
